From PubChem BioAssay (NCI)
Compounds without any hit were thinned out: in the full panel of roughly 83,000, 20% have a hit.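 Testing used 96-well plates and a 48-hour single-concentration exposure. Example: -40 means 40% of the starting cells died.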 Unmarked numbers belong to inactive results. The source made the active and inactive calls. How the source made its calls: active means growth percent below 10; inactive means the rest.

What follows are compounds tested on UACC-62 melanoma (assay: NCI-60 one-dose screen, 48 h (100 = growth as untreated, 0 = no growth, -100 = all killed)). Details: 10 µM unless noted.

Compound | growth
Cc1nn(-c2ccccc2)c2nc(C)n(-c3ccc(Br)cc3)c(=O)c12 | 38.7%
CCOC(=O)C(CC)n1c(=O)c2cc(OC)c(OC)cc2c2cnc3[nH]ccc3c21 (stereo not given) | 63.2%
CC(C)c1c(C(=O)Nc2ccccc2)c(-c2ccccc2)c(-c2ccc(F)cc2)n1CC[C@@H]1CC=CC(=O)O1 | 18.9%
CC(=O)N1CC(Nc2ccc(OC(F)(F)F)cc2)=CC1=O | 39.1%
Oc1ccccc1/C=N/Nc1ccc2ccccc2n1 | 40.6%
O=[N+]([O-])c1cccc(C2CC(c3ccccc3)=Nc3ccccc3S2)c1 (stereo not given) | 88.4%
CCCCCC(=O)N(CCCC)CCCC | 94.2%
CCCCCCCCCCCCCCCCNCCC[C@@H](C)[C@H]1CC[C@H]2[C@@H]3[C@H](OCCCN)C[C@@H]4C[C@H](OCCCN)CC[C@]4(C)[C@H]3C[C@H](OCCCN)[C@]12C | -64.2% (active)
COc1ccc(-c2cc(NC(=O)Nc3ccc(O)cc3)no2)cc1 | 44.5%
O=C(O)C(O)C(O)C(=O)O.[NH-]C1CCCCC1[NH-].[Pt+2] (stereo not given) | 100%
CC(=O)OCC(=O)C1CCC=CC1OC(C)=O (stereo not given) | 95.4%
Nc1ccc(Nc2nccc(-c3ccc4ccccc4c3)n2)cc1 | 32.2%
O=C1/C(=C/c2ccc(Cl)cc2Cl)CN(S(=O)(=O)c2ccccc2)C/C1=C\c1ccc(Cl)cc1Cl | 2.57% (active)
COc1ccc(-c2nc(Nc3cc(C)[nH]n3)c3ccccc3n2)cc1 | 52.9%
COc1ccc(-c2csc(NC(=O)CN3CCN(c4cc5c(cc4F)c(=O)c(C(=O)O)cn5C4CC4)CC3)n2)cc1 | 12.1%
COc1cc(OC)c(/C=C/S(=O)(=O)Cc2ccc(OC)c(N)n2)c(OC)c1 | 42.3%
Oc1ccc(Nc2nccc(-c3ccc4ccccc4c3)n2)cc1 | 39.4%
Cc1cc(Nc2nc(N3CCNCC3)nc3ccccc23)n[nH]1 | 74.6%
C[C@@H]1CC[C@@H]2[C@@H]1[C@H](OC(=O)/C=C/c1ccccc1)[C@]1(c3ccccc3)C[C@@H](OC(=O)CO)[C@@]2(C)O1 | 75.4%
O=C(/C=C/c1ccc(B(O)O)cc1)/C=C/c1ccc(B(O)O)cc1 | 13%
Cc1ccc(S(=O)(=O)n2cc(-c3csc(-c4cn(C)c5ncccc45)n3)c3ccccc32)cc1 | 58.1%
CC/C=C\C[C@H](O)C/C=C1/C(=O)C=C[C@@H]1C/C=C\CCCC(N)=O | -45.8% (active)
Cc1cccc(NC(=O)c2sc3nc4c(cc3c2N)C(=O)CCC4)c1 | 22%
CC(=O)C1=C(O)C=C2Oc3c(C(=O)/C=C/c4ccccc4)c(O)c(C)c(O)c3[C@]2(C)C1=O | 32.9%
O=C1NC(=O)C(CC(=O)n2c(-c3ccccc3)nc3ccccc32)C(=O)N1 | 94.3%
CC1(C)OCC2OC3(C(=O)O)OC(C)(C)OC3C2O1 (stereo not given) | 111%
O=C(NC(Cc1ccccc1)C(=O)CCl)OCc1ccccc1 (stereo not given) | 68%
O=C1Nc2ccccc2/C1=C/C(=N/c1nnc(-c2ccccc2)s1)c1ccccc1 | 71.5%

Each compound was assayed on LOX IMVI melanoma in the same assay as above. Details: 10 µM unless noted.

Compound | growth
Cc1nn(-c2ccccc2)c2nc(C)n(-c3ccc(Br)cc3)c(=O)c12 | 45.6%
CCOC(=O)C(CC)n1c(=O)c2cc(OC)c(OC)cc2c2cnc3[nH]ccc3c21 (stereo not given) | 44.8%
CC(C)c1c(C(=O)Nc2ccccc2)c(-c2ccccc2)c(-c2ccc(F)cc2)n1CC[C@@H]1CC=CC(=O)O1 | -75.4% (active)
CC(=O)N1CC(Nc2ccc(OC(F)(F)F)cc2)=CC1=O | 43.7%
Oc1ccccc1/C=N/Nc1ccc2ccccc2n1 | 42.3%
O=[N+]([O-])c1cccc(C2CC(c3ccccc3)=Nc3ccccc3S2)c1 (stereo not given) | 22.6%
CCCCCC(=O)N(CCCC)CCCC | 110%
CCCCCCCCCCCCCCCCNCCC[C@@H](C)[C@H]1CC[C@H]2[C@@H]3[C@H](OCCCN)C[C@@H]4C[C@H](OCCCN)CC[C@]4(C)[C@H]3C[C@H](OCCCN)[C@]12C | -60.4% (active)
COc1ccc(-c2cc(NC(=O)Nc3ccc(O)cc3)no2)cc1 | 7.79% (active)
O=C(O)C(O)C(O)C(=O)O.[NH-]C1CCCCC1[NH-].[Pt+2] (stereo not given) | 112%
CCCNc1nc(SC)nc(-c2cccc(N)c2)c1C#N | 94.1%
CC(=O)OCC(=O)C1CCC=CC1OC(C)=O (stereo not given) | 96.1%
Nc1ccc(Nc2nccc(-c3ccc4ccccc4c3)n2)cc1 | 38.1%
O=S(=O)(Nc1ccc(Cl)cc1Cl)c1ccc(-c2cnc(C3CC3)o2)cc1 | 43.3%
O=C1/C(=C/c2ccc(Cl)cc2Cl)CN(S(=O)(=O)c2ccccc2)C/C1=C\c1ccc(Cl)cc1Cl | -58.7% (active)
COc1ccc(-c2nc(Nc3cc(C)[nH]n3)c3ccccc3n2)cc1 | 13.7%
COc1ccc(-c2csc(NC(=O)CN3CCN(c4cc5c(cc4F)c(=O)c(C(=O)O)cn5C4CC4)CC3)n2)cc1 | -80% (active)
Cc1noc(C)c1-c1cc(O)cc(C(O)c2ccccc2)c1 (stereo not given) | 27.3%
COc1cc(OC)c(/C=C/S(=O)(=O)Cc2ccc(OC)c(N)n2)c(OC)c1 | 9.35% (active)

Compound | growth
Oc1ccc(Nc2nccc(-c3ccc4ccccc4c3)n2)cc1 | 27.1%
Cc1cc(Nc2nc(N3CCNCC3)nc3ccccc23)n[nH]1 | 88.6%
CCCCCN(CCCCC)CCC[C@@H](C)[C@H]1CC[C@H]2[C@@H]3[C@H](OCCCN)C[C@@H]4C[C@H](OCCCN)CC[C@]4(C)[C@H]3C[C@H](OCCCN)[C@]12C | 3% (active)
C[C@@H]1CC[C@@H]2[C@@H]1[C@H](OC(=O)/C=C/c1ccccc1)[C@]1(c3ccccc3)C[C@@H](OC(=O)CO)[C@@]2(C)O1 | 97.8%
O=C(/C=C/c1ccc(B(O)O)cc1)/C=C/c1ccc(B(O)O)cc1 | -36.5% (active)
CC[C@H](Nc1cc(C)nc(N)n1)c1nc2cccc(NCc3ccc(C(=O)NO)cc3)c2c(=O)n1-c1ccccc1 | -57.9% (active)
Cc1ccc(S(=O)(=O)n2cc(-c3csc(-c4cn(C)c5ncccc45)n3)c3ccccc32)cc1 | 51.2%
CC/C=C\C[C@H](O)C/C=C1/C(=O)C=C[C@@H]1C/C=C\CCCC(N)=O | -56.2% (active)
Cc1cccc(NC(=O)c2sc3nc4c(cc3c2N)C(=O)CCC4)c1 | 54.4%
CC(=O)C1=C(O)C=C2Oc3c(C(=O)/C=C/c4ccccc4)c(O)c(C)c(O)c3[C@]2(C)C1=O | 41.4%
O=C1NC(=O)C(CC(=O)n2c(-c3ccccc3)nc3ccccc32)C(=O)N1 | 97.2%
Oc1cccc(Nc2nccc(-c3ccc4ccccc4c3)n2)c1 | 32.5%
COc1c(Cl)cc(Cl)cc1Cl | 107%
CC1(C)OCC2OC3(C(=O)O)OC(C)(C)OC3C2O1 (stereo not given) | 84.5%
O=C(NC(Cc1ccccc1)C(=O)CCl)OCc1ccccc1 (stereo not given) | -7.12% (active)
O=C(N/N=C/c1ccc(O)cc1O)c1cccnc1 | 21.8%
O=c1c2cccc3c(NC4CCCCC4)ccc(c32)c2nc3ccccc3n12 | 73.4%
O=C1Nc2ccccc2/C1=C/C(=N/c1nnc(-c2ccccc2)s1)c1ccccc1 | -86.3% (active)
